Records with an inconclusive call do not appear. Calls of active or inactive are those of the source. How the source made its calls, unless noted: active means hit-call score of the fitted dose curve at least 0.9, where 1 is the maximum; inactive means score below 0.9.

For experiment [1], the target named is Retinoic acid receptor RXR-alpha (Homo sapiens) (UniProt P19793). As to the kind of experiment: ATG_RXRa_TRANS: Attagene TRANS-FACTORIAL HepG2 Assay for human Retinoid X Receptor alpha (RXRa) (AID 2283012; active means hit-call score of the fitted dose curve at least 0.9, where 1 is the maximum). An outline of the steps:
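Cells (HepG2) carried transiently transfected GAL4-responsive reporter units. Following a 24 h chemical incubation, reporter mRNA induction was read via RT-PCR fragment analysis; DMSO served as negative control and baseline.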

Experiment [2] addresses human Retinoid X Receptor beta (RXRb), RXRB (gene 6257) (UniProt P28702). The experiment in a line: ATG_RXRb_TRANS: Attagene TRANS-FACTORIAL HepG2 Assay for human Retinoid X Receptor beta (RXRb) (AID 2283013; active means hit-call score of the fitted dose curve at least 0.9, where 1 is the maximum). An outline of the steps:
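Multiplexed TRANS reporter assay in HepG2; 24 h dosing; reporter mRNA by RT-PCR/CE fluorescence; gain-of-signal relative to DMSO.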

Read-out in experiment [3]: E-selectin (Homo sapiens) (UniProt P16581)
As to the kind of experiment: BSK_3C_Eselectin: BioMAP Diversity Plus: 3C Assay for Eselectin Biomarker Activity (AID 2283015).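 Further: cell surface E-selectin protein quantified by ELISA 24 h after dosing.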 Particulars: primary human endothelial cells (HUVEC); actives raise or lower the signal. In a few lines: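 Primary human umbilical vein endothelial cells (3C system) were dosed with chemical and cell-surface E-selectin measured by ELISA 24 h later. Bidirectional curve fitting used DMSO as negative control and baseline.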

Read-out in experiment [4]: Interleukin-1 alpha (IL1a), IL1A (gene 3552)
The experiment in a line: BSK_BE3C_IL1a: BioMAP Diversity Plus: BE3C Assay for Interleukin-1 alpha (IL1a) Biomarker Activity (AID 2283016). Conditions: primary human bronchial epithelial cells; actives raise or lower the signal. An outline of the steps: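 Cultures of primary human bronchial epithelial cells receive test chemical. After 24 h, IL-1a is quantified by ELISA, while parallel wells are fixed in TCA and SRB-stained for total protein. Changes in either direction are fitted relative to DMSO.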

Read-out in experiment [5]: Monocyte Chemoattractant Protein-1 (MCP1), CCL2 (gene 6347)
As to the kind of experiment: BSK_3C_MCP1: BioMAP Diversity Plus: 3C Assay for Monocyte Chemoattractant Protein-1 (MCP1) Biomarker Activity (AID 2283017). Conditions: primary human endothelial cells (HUVEC); actives raise or lower the signal. In a few lines: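 Primary human umbilical vein endothelial cells (3C system) were exposed to test chemical for 24 h, after which MCP-1 was quantified by ELISA. Activity was fitted bidirectionally against DMSO as negative control and baseline.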

Read-out in experiment [6]: Monocyte Chemoattractant Protein-1 (MCP1), CCL2 (gene 6347)
The experiment in a line: BSK_4H_MCP1: BioMAP Diversity Plus: 4H Assay for Monocyte Chemoattractant Protein-1 (MCP1) Biomarker Activity (AID 2283018). Particulars: primary human endothelial cells (HUVEC); actives raise or lower the signal. An outline of the steps: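 Readout: MCP-1 ELISA on compound-treated HUVEC, sampled 24 h post-dosing. Baseline and negative control DMSO; bidirectional fit. Overt toxicity checked alongside by sulforhodamine B protein staining at time of biomarker measurement.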

Read-out in experiment [7]: Human Leukocyte Antigen - DR isotype (HLADR), HLA-DRA (gene 3122)
The experiment in a line: BSK_3C_HLADR: BioMAP Diversity Plus: 3C Assay for Human Leukocyte Antigen - DR isotype (HLADR) Biomarker Activity (AID 2283019).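 Further: ELISA of cell-surface HLA-DR on HUVEC 24 h after dosing.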 Particulars: primary human endothelial cells (HUVEC); actives raise or lower the signal. An outline of the steps:
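Primary human umbilical vein endothelial cells (3C system) were dosed with compound and cell-surface HLA-DR was quantified by ELISA at 24 h. Activity was fitted bidirectionally against DMSO as negative control and baseline.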

Read-out in experiment [8]: Interleukin-8 (IL8), CXCL8 (gene 3576)
As to the kind of experiment: BSK_3C_IL8: BioMAP Diversity Plus: 3C Assay for Interleukin-8 (IL8) Biomarker Activity (AID 2283020). Particulars: primary human endothelial cells (HUVEC); actives raise or lower the signal. In a few lines:
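Human vascular endothelial cells (umbilical vein) in the 3C system; IL-8 level detected by ELISA at 24 h post-dose, with DMSO as baseline.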

Read-out in experiment [9]: Monokine induced gamma interferon (MIG), CXCL9 (gene 4283)
The experiment in a line: BSK_3C_MIG: BioMAP Diversity Plus: 3C Assay for Monokine induced gamma interferon (MIG) Biomarker Activity (AID 2283021). Particulars: primary human endothelial cells (HUVEC); actives raise or lower the signal. An outline of the steps: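 After 24 h of treatment, human umbilical vein endothelial cultures (3C system) had their MIG biomarker level determined by ELISA, with DMSO serving as negative control.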

Read-out in experiment [10]: Matrix Metallopeptidase 1 (MMP1), MMP1 (gene 4312)
The experiment in a line: BSK_BE3C_MMP1: BioMAP Diversity Plus: BE3C Assay for Matrix Metallopeptidase 1 (MMP1) Biomarker Activity (AID 2283024). Particulars: primary human bronchial epithelial cells; actives raise or lower the signal. An outline of the steps:
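Dose cells, wait 24 h, run MMP1 ELISA; cells are human bronchial epithelial primaries. Both increases and decreases relative to DMSO counted.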

Experiment [11] in a line: BSK_3C_Vis: BioMAP Diversity Plus: 3C Assay for Morphology Visualization (AID 2283025).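 Further: fitted both ways so gain or loss versus DMSO counts.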 Particulars: primary human endothelial cells (HUVEC). An outline of the steps: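 Endothelial cells from human umbilical vein were treated with test chemicals for 24 h and inspected by light microscopy for changes in cell conformation.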
Read-out in experiment [12]: Pselectin, SELP (gene 6403)
As to the kind of experiment: BSK_4H_Pselectin: BioMAP Diversity Plus: 4H Assay for Pselectin Biomarker Activity (AID 2283026). Conditions: primary human endothelial cells (HUVEC); actives raise or lower the signal. In a few lines: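 Human vascular endothelium from umbilical vein; P-selectin measured by ELISA at 24 h post-dose, with cytotoxicity checked by sulforhodamine B total-protein staining in parallel cultures (0.1% SRB after 10% TCA fixation, read at 560 nm).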

Experiment [13] in a line: BSK_4H_SRB: Viability Assessment in the BioMAP Diversity Plus: 4H Assay (AID 2283027).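 Further: cells exposed to compound for 24 h before staining.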 Conditions: primary human endothelial cells (HUVEC). An outline of the steps:
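Human umbilical vein endothelial cells were dosed with chemical and, after 24 h, fixed with 10% TCA, stained with 0.1% sulforhodamine B, and read at 560 nm to give total protein as a cytotoxicity measure. Bidirectional fitting relative to DMSO control.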

Read-out in experiment [14]: Thrombomodulin, THBD (gene 7056)
The experiment in a line: BSK_3C_Thrombomodulin: BioMAP Diversity Plus: 3C Assay for Thrombomodulin Biomarker Activity (AID 2283029). Particulars: primary human endothelial cells (HUVEC); actives raise or lower the signal. In a few lines: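 Thrombomodulin ELISA, human primary HUVEC, 24 h post-dose; data fitted in both directions relative to DMSO.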

Read-out in experiment [15]: Urokinase-type plasminogen activator receptor (uPAR), PLAUR (gene 5329)
The experiment in a line: BSK_4H_uPAR: BioMAP Diversity Plus: 4H Assay for Urokinase-type plasminogen activator receptor (uPAR) Biomarker Activity (AID 2283030). Particulars: primary human endothelial cells (HUVEC); actives raise or lower the signal. In a few lines: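 Primary human umbilical vein endothelial cells were exposed to chemical for 24 h before cell-surface uPAR was quantified by ELISA. Activity was fitted bidirectionally against the DMSO negative control baseline.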

Experiment [16] addresses human Vitamin D Receptor (VDR), VDR (gene 7421) (UniProt P11473). The experiment in a line: ATG_VDR_TRANS: Attagene TRANS-FACTORIAL HepG2 Assay for human Vitamin D Receptor (VDR) (AID 2283022; active means hit-call score of the fitted dose curve at least 0.9, where 1 is the maximum). An outline of the steps:
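HepG2 cells were transiently transfected with multiple GAL4-UAS reporter units, so signal reflects exogenous chimeric receptor-Gal4 activity. After 24 h compound exposure, reporter mRNA was measured by RT-PCR, fluorescent labelling and capillary electrophoresis, fitted for gain of signal versus DMSO.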

The nature of experiment [17]: BSK_3C_SRB: Viability Assessment in the BioMAP Diversity Plus: 3C Assay (AID 2283023).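 Further: fitted both ways against DMSO so a hit may be signal rise or drop.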 Conditions: primary human endothelial cells (HUVEC). In a few lines:
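Primary human umbilical vein endothelial cells in the 3C system were read 24 h after compound dosing. Total protein was stained with 0.1% sulforhodamine B after 10% TCA fixation and read at 560 nm, with bidirectional fitting against DMSO as baseline.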

A short description of experiment [18]: BSK_BE3C_SRB: Viability Assessment in the BioMAP Diversity Plus: BE3C Assay (AID 2283028). Conditions: primary human bronchial epithelial cells. An outline of the steps:
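Human primary bronchial epithelial cells were exposed to test chemicals for 24 h. Total protein in parallel cultures was then measured by staining with 0.1% sulforhodamine B after 10% TCA fixation, with absorbance read at 560 nm. Activity was fitted bidirectionally against DMSO.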

For experiment [19], the target named is human Thyroid Receptor alpha (THRa1), THRA (gene 7067) (UniProt P10827). The experiment in a line: ATG_THRa1_TRANS: Attagene TRANS-FACTORIAL HepG2 Assay for human Thyroid Receptor alpha (THRa1) (AID 2283014; active means hit-call score of the fitted dose curve at least 0.9, where 1 is the maximum). An outline of the steps:
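HepG2 cells transiently transfected with multiplexed GAL4-UAS reporter units for exogenous chimeric THRa1-Gal4; reporter mRNA measured 24 h after dosing by RT-PCR, 6-FAM labelling, HpaI digestion and capillary electrophoresis. Gain-of-signal fitted versus DMSO baseline.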

Experiment [20] has as its target human RAR-related Orphan Receptor gamma (RORg), RORC (gene 6097) (UniProt P51449). The experiment in a line: ATG_RORg_TRANS: Attagene TRANS-FACTORIAL HepG2 Assay for human RAR-related Orphan Receptor gamma (RORg) (AID 2283011; active means hit-call score of the fitted dose curve at least 0.9, where 1 is the maximum). An outline of the steps:
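Readout: reporter transcript induction (RT-PCR, fluorescent primer extension, capillary electrophoresis) after 24 h compound exposure of transiently transfected HepG2 cells carrying a RORg-Gal4 chimera and GAL4-UAS reporters; DMSO served as baseline, with increasing signal fitted.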

Sequence of human Thyroid Receptor alpha (THRa1), THRA (gene 7067) (P10827 whole entry, looked up, the tested form may be a part): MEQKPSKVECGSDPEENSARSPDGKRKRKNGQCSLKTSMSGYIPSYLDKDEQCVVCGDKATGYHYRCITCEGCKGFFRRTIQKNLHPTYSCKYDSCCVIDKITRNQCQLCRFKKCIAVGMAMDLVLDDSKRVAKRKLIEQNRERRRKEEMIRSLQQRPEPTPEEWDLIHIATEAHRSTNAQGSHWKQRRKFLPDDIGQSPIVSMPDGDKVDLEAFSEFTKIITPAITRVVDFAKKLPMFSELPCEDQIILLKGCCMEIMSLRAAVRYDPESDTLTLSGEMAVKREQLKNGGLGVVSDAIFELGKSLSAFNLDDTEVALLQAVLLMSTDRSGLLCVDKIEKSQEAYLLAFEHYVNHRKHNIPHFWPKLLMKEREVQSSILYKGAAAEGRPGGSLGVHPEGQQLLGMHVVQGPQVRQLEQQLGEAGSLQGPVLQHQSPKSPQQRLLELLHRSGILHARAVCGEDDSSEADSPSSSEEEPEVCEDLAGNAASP
Sequence of human Retinoid X Receptor beta (RXRb), RXRB (gene 6257) (P28702 whole entry, looked up): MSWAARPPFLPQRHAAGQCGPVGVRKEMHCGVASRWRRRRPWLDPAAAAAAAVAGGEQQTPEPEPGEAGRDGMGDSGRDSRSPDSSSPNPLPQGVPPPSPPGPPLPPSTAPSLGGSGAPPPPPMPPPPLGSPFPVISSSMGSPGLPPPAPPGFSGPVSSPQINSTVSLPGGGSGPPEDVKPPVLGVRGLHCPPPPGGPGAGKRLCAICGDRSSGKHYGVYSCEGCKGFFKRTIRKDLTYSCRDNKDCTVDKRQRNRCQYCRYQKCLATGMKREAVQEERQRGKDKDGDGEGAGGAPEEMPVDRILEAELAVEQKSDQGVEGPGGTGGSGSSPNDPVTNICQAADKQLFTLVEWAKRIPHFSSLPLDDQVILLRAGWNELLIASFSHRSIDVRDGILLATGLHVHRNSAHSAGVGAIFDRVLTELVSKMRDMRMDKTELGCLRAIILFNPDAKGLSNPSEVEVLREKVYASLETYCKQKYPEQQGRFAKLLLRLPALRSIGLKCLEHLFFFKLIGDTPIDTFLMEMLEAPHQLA
Sequence of Retinoic acid receptor RXR-alpha (Homo sapiens) (P19793 whole entry, looked up, the tested form may be a part): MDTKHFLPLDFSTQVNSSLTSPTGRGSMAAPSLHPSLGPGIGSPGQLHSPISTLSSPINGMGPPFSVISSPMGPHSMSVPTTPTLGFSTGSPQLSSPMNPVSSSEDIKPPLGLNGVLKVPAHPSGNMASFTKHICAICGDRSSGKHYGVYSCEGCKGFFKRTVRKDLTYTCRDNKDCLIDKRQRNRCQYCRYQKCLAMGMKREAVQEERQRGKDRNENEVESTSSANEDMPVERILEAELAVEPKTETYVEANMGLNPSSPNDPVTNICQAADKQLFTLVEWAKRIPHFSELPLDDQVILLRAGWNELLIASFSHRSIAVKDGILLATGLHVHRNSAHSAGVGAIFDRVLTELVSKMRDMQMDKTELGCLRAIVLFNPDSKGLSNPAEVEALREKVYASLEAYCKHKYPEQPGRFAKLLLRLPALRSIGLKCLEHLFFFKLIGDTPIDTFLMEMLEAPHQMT
Sequence of E-selectin (Homo sapiens) (P16581 whole entry, looked up): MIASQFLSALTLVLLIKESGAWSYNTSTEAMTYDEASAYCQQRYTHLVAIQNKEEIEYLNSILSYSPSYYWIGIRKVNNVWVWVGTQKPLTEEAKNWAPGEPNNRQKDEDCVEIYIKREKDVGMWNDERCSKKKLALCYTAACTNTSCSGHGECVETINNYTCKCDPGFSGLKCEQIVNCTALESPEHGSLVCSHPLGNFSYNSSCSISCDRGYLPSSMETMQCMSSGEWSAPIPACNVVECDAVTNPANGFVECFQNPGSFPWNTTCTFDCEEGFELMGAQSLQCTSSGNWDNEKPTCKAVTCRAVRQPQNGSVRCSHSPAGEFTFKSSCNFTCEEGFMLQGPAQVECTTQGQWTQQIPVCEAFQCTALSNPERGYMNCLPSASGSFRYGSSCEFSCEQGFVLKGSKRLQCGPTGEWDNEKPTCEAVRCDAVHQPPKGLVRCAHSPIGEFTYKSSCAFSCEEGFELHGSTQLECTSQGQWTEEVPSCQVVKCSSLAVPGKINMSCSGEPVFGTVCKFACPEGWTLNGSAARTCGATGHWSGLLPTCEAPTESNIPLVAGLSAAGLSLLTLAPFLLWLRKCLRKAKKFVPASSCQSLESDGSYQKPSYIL
Sequence of human Vitamin D Receptor (VDR), VDR (gene 7421) (P11473 whole entry, looked up, the tested form may be a part): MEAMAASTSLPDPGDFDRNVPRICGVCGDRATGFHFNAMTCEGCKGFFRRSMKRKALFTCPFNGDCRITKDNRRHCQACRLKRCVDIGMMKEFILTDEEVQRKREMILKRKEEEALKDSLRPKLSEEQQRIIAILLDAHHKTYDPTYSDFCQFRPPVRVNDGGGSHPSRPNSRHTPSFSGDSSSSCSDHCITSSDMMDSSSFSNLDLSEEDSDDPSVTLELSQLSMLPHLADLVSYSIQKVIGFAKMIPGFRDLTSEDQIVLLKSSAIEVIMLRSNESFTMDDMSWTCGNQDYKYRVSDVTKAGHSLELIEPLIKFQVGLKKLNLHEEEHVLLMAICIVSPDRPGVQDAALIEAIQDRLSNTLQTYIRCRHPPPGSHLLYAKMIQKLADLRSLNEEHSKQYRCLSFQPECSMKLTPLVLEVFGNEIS
Sequence of human RAR-related Orphan Receptor gamma (RORg), RORC (gene 6097) (P51449 whole entry, looked up, the tested form may be a part): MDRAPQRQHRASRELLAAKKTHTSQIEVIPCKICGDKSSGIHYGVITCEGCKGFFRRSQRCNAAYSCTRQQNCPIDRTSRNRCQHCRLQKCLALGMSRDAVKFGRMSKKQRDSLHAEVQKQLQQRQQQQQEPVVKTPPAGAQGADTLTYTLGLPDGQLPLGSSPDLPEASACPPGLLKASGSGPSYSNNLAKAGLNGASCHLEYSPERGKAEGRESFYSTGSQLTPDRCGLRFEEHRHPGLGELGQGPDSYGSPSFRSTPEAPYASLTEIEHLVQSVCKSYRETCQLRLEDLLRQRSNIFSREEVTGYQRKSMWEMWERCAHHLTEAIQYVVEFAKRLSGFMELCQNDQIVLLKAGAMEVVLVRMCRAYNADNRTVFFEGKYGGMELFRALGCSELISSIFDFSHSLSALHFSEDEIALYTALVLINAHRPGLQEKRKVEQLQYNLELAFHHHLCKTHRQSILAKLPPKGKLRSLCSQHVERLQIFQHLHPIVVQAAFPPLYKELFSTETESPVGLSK

Consider `CC(=O)Oc1ccccc1C(=O)O`, for which the figures for the AC50 in experiment [1], in [2] and in [15] were 127 µM (active), 8.23 µM (active) and 0.412 µM (active), respectively. Moreover, the result in experiment [3], in experiment [4], in experiment [5], in experiment [6], in experiment [7] and in experiment [8] was inactive. For the same compound, the result in experiment [9], in experiment [10], in experiment [11], in experiment [12], in experiment [13] and in [14] was inactive.

As for `CC(CO)OC(C)CO` (centres undefined) (tested in a mixture with another compound), the AC50 (in general, the concentration giving half of the maximal activity seen) in experiment [2] is 13.8 µM (active). Moreover, the result in [3], in experiment [4], in experiment [5], in experiment [6], in [7] and in [8] was inactive. The result in experiment [9], in experiment [16], in experiment [17], in [10], in experiment [11] and in experiment [12] was inactive. Moreover, the result in [13], in experiment [18], in experiment [14] and in experiment [15] was inactive.

On to `Cc1cccc([N+](=O)[O-])c1C`, for which, in experiment [2], the AC50 is 53.4 µM (active). For the same compound, the call in [19], in experiment [3], in experiment [4], in experiment [5], in experiment [6] and in experiment [7] was inactive. The result in experiment [8], in experiment [16], in experiment [10], in experiment [11], in experiment [12] and in experiment [13] was inactive. The outcome in experiment [14] and in experiment [15] was inactive.

Take `CCNc1cccc(C)c1`: the call in experiment [1], in experiment [2], in [19], in experiment [3], in [4] and in experiment [5] was inactive. Further, the outcome in experiment [6], in experiment [7], in experiment [8], in [9], in experiment [16] and in experiment [17] was inactive. Besides, the outcome in experiment [10], in [11], in experiment [12], in experiment [13], in [14] and in experiment [15] was inactive.

As for `NCC1(Cc2noc(=O)[nH]2)CCCCC1`, the compound was called inactive in experiment [20], in experiment [3], in experiment [4], in [5], in [6] and in [7]. Further, the outcome in experiment [8], in experiment [17], in experiment [10], in experiment [11], in experiment [12] and in [13] was inactive. For the same compound, the outcome in experiment [18], in [14] and in experiment [15] was inactive.

Turning to `Cc1ccc(N(C)C)cc1`, the call in [1], in experiment [2], in experiment [19], in experiment [3], in experiment [4] and in [5] was inactive. For the same compound, the result in [6], in experiment [7], in experiment [8], in experiment [16], in experiment [17] and in [10] was inactive. Also, the result in [11], in experiment [12], in experiment [13], in experiment [18], in [14] and in [15] was inactive.

Consider `Cc1ccc(C)c(O)c1C`, for which the call in experiment [2], in experiment [19], in experiment [3], in experiment [4], in [5] and in experiment [6] was inactive. Also, the outcome in [7], in experiment [8], in [16], in experiment [10], in experiment [11] and in experiment [12] was inactive. Besides, the outcome in experiment [13], in experiment [14] and in experiment [15] was inactive.

With `O=C(OCCCCCOC(=O)c1ccccc1)c1ccccc1`, the call in experiment [2], in experiment [19], in experiment [3], in experiment [4], in experiment [5] and in [6] was inactive. The result in [7], in experiment [8], in [9], in experiment [10], in [11] and in experiment [12] was inactive. The outcome in experiment [13], in [18], in experiment [14] and in experiment [15] was inactive.

The record behind these values is PubChem BioAssay (EPA / NIEHS).
